# Screening data (PubChem)
# This is a sample that favours compounds with a hit; in the whole collection about 2.5% have one here.
# Efflux pump inh: inhibitors of Candida antifungal efflux pumps expressed in yeast; S. cerevisiae Candida pump triplex, Nile Red efflux; inhibition, % at 10 µM; actives 0.44% (n = 330,000);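 active = plate passing quality check with inhibition over a set limit, or well fluorescence over plate mean plus 4 SD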;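 also: Nile Red retained in pooled yeast measured as flow cytometry median fluorescence; higher means more Nile Red kept so more efflux inhibition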
# SUMO Mot1 rescue: inhibitors of SUMOylation pathway: yeast Mot1-301 growth rescue. S. cerevisiae Mot1-301 growth rescue, ATP luminescence, 38.5C; percent above DMSO median, 100 means doubled. growth rescue, % at 18.8 µM. actives 1% (n = 320,000). AID 2716;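 active = every valid replicate shows activation above 250% relative to neutral control wells; inactive = the rest, any valid replicate at or below 250%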
# ATG4B inhibitor: blocks human ATG4B protease cleavage of LC3 substrate | actives 0.51% (n = 340,000) | Q9Y4P1 | inhibition, % at 8.33 µM | ATG4B cleavage of LC3-PLA2, NBD-HPC fluorescence, 1 h; in the data active = inhibition above about 40%
# Target sequence (Q9Y4P1 whole entry, looked up): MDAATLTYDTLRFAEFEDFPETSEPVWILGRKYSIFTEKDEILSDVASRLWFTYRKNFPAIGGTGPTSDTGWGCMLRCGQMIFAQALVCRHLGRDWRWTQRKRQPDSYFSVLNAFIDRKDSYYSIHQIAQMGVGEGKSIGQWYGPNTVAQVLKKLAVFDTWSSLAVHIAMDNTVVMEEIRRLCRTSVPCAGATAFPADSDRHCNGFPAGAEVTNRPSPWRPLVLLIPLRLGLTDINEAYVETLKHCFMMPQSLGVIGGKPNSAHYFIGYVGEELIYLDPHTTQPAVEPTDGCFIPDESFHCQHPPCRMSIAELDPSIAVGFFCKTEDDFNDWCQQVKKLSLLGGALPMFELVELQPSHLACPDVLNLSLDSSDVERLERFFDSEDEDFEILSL
# V-ATPase pHluor: regulators of yeast V-ATPase proton transport. S. cerevisiae, pHLuorin cytosolic pH fluorescence. response, % at 10 µM. actives 0.37% (n = 350,000). AID 504577; in the data active = response mostly above about 7.3%, no sharp cut-off; inactive = mostly below about 5.4%; also: actives read high
# AI-2 QS modul: modulators of Vibrio harveyi AI-2 quorum sensing system. Vibrio harveyi JMH597 AI-2 luminescence/OD600 ratio, 9 h; hits give low values; strain lacks LuxN and CqsS sensors; 0 = neutral-control median. activity change, % at 7.5 µM. actives 0.4% (n = 300,000); in the data active = activity change below about -75%, passing the limit was not always enough;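 also: luminescence divided by OD600 gain over 9 h not by final OD600 alone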
# Yeast Mot1 SUMO: yeast SUMO pathway inhibition in dose response | shares compounds with SUMO Mot1 rescue | growth activity, percent, % at 42 µM | S. cerevisiae Mot1-301 galactose growth, ATP luminescence, 24 h; -100 = growth of slx-deleted rescue strain | 2,300 tested, under 10 active;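 active = Signal drops as the depositor expects, and the fitted half-maximal dose is no more than ten times the top valid tested dose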;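 also: more negative values mean stronger growth rescue toward the control strain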
# Numbers stand for hits; n = inactive; x = no result given; + = active, no number.
SMILES,Efflux pump inh,SUMO Mot1 rescue,ATG4B inhibitor,V-ATPase pHluor,AI-2 QS modul,Yeast Mot1 SUMO
Cc1ccc(C(=Cc2ccc([N+](=O)[O-])cc2)C(=O)O)cc1,x,x,x,n,x,x
O=C(O)/C=C/c1cccnc1,n,399.5,n,n,n,n
CCOc1ccccc1CN1CCNC(=O)C1CC(=O)NCCN1CCOC1=O (configuration not stated),n,500.6,n,n,n,n
COc1ccc(CC(Cc2ccc(OC)c(OC)c2)NC=O)cc1OC,x,x,x,n,x,x
COC(=O)c1ccc(C)c(NC(=O)CN2C(=O)c3ccccc3S2(=O)=O)c1,n,n,n,n,n,x
COc1cccc(Nc2nc(C)nc3c2oc2ccccc23)c1,n,451.4,n,n,n,n
O=C(Nc1ccc([N+](=O)[O-])cc1)c1cc(Cl)sc1Cl,n,n,n,n,n,x
S=C(NCCc1ccccc1)Nc1ccccc1Cl,n,530,n,n,n,n
COc1cc(C)c(Cl)c(C)c1S(=O)(=O)NCc1ccc2c(c1)OCO2,n,384,n,n,n,n
O=C(O)CCC(=O)N1N=C(c2c(-c3ccccc3)c3cc(Cl)ccc3[nH]c2=O)CC1c1ccco1 (configuration not stated),n,377,n,n,n,n
O=C(NC1CCCCC1)N(Cc1cc2cc3c(cc2[nH]c1=O)OCCO3)C1CCCCC1,n,828,n,n,x,n
CCCc1cc(=O)oc2c3c(c4c(c12)OC(C)(C)C=C4)OC(C)C(C)C3O (configuration not stated),n,779.5,n,n,n,n
CC(=O)Nc1cc2c(cc1Br)-c1ccccc1C2,x,x,n,n,x,x
Cc1cc(C)n(-c2nc(-c3cccc(Cl)c3)cs2)n1,n,434,n,n,n,n
O=C1CC(c2ccccc2)Oc2cc(O)cc(O)c21 (configuration not stated),n,n,n,n,n,x
CC(=O)Nc1ccc(S(=O)(=O)Nc2ccc(S(=O)(=O)Nc3ncccn3)cc2)cc1,n,+,n,n,n,n
CCN(CC)S(=O)(=O)c1ccc(Cl)c(C(=O)Nc2ccc(Cl)cc2[N+](=O)[O-])c1,n,n,n,n,n,x
CC(C)CN1Cc2ccccc2Oc2cc(Br)ccc2S1(=O)=O,n,x,n,n,x,x
COc1cc2ccccc2cc1C(=O)Nc1ccc(CN2CCOCC2)cc1,n,394,n,n,n,n
Cc1cc(Cl)ccc1N=c1ssnc1Cl,n,n,n,n,n,x
CCOc1ccc(-c2nnc(SCC(=O)N3CCCC3)o2)cc1,n,713,n,n,n,n
CC(C)(C)c1ccc(S(=O)(=O)N2CCNC(=O)C2)cc1,n,n,n,n,x,x
Cc1csc(=O)n1CCC(=O)OC(C)C(=O)NCc1ccccc1 (configuration not stated),n,x,n,n,x,x
COCCN(C(=O)CSc1nnc(-c2ccc(C)cc2)n1N)c1c(N)n(Cc2ccccc2)c(=O)[nH]c1=O,n,516,n,n,n,n
COc1ccc(C(=O)N/C(=C\c2cc(OC)c(OC)cc2[N+](=O)[O-])C(=O)NCCO)cc1,n,993,n,n,n,n
SMILES,Efflux pump inh,SUMO Mot1 rescue,ATG4B inhibitor,V-ATPase pHluor,AI-2 QS modul,Yeast Mot1 SUMO
CC(=O)Nc1sc2c(c1C(c1ccccc1)N1CCOCC1)CCCC2 (configuration not stated),n,n,n,n,n,x
COc1cc(OC)cc(C(=O)Nn2c(C)nc3ccccc3c2=O)c1,n,n,n,n,n,x
O=C(CSc1n[nH]c(=O)[nH]c1=O)Nc1ccc(SC(F)F)cc1,n,n,n,n,x,x
Cc1cccc(N(Cc2ccccc2)C(=O)c2cccc(S(=O)(=O)N3CC(C)OC(C)C3)c2)c1 (configuration not stated),n,n,n,n,n,x
O=[N+]([O-])c1cc(-c2nc3nc4ccccc4nc3n2CCc2ccccc2)cc([N+](=O)[O-])c1,n,n,n,n,n,x
C=C(C)Cn1c(N)cc(=O)nc1SCC(=O)Nc1cccc(C(F)(F)F)c1,n,413,n,n,n,n
COc1ccccc1N1CCN(C(=O)CCC(=O)Nc2nnc(C(C)C)s2)CC1,n,n,n,n,n,x
COc1cc2c(cc1NC(=O)c1cccnc1)oc1ccccc12,n,555,n,n,n,n
Fc1ccc2nc(C3CCN(Cc4nc(CC5CC5)no4)CC3)[nH]c2c1,n,460,n,n,n,n
O=C(/C=C/c1ccc(Cl)cc1)NCc1ccncc1,n,566,n,n,n,n
COc1ccc(C2=C(N)c3ccccc3C2=O)cc1,n,457,n,n,n,n
